Experimental data: PubChem BioAssay (NCI)
About 83,000 compounds went through this panel and 20% of them were active in at least one assay; those are over-represented in the sample as a whole.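 Treatment: one concentration, 48 hours, 96-well format. Scoring: percent growth, with anything below 10 considered active.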 Unmarked numbers belong to inactive results. Activity calls are given as the source filed them.

Tested on: LOX IMVI melanoma
Assay: NCI-60 one-dose screen, 48 h (100 = growth as untreated, 0 = no growth, -100 = all killed)
Conditions: 10 µM unless noted

Row | SMILES | growth
1 | CS(=O)(=O)c1ccc(-n2cc(/C=C/C(=O)c3ccc(NC(=O)CO[N+](=O)[O-])cc3)c(-c3ccc(Cl)cc3)n2)cc1 | 96.9%
2 | NS(=O)(=O)c1ccc(Nc2nc(SCC(=O)c3ccc(Cl)cc3)nc3ccccc23)cc1 | 99.5%
3 | Clc1ccc2oc3c(NCCCN4CCOCC4)c4ccccc4nc3c2c1 | -53.1% (active)
4 | Cc1ccc(/C=C/c2nn3c(-c4ccco4)nnc3s2)cc1C | 89.3%
5 | N=C1CC(=O)NN1C(=O)CSc1nc2sc3c(c2c(=O)n1-c1ccc(Cl)cc1)CCCC3 | 97.1%
6 | O=C(NNc1nc2cc(F)ccc2n2c(CN3CC4(COC4)C3)ccc12)c1cnccn1 | 19.1%
7 | COc1cc2nc(-c3ccc(C)cc3)cc(OCCCNCC3CCCO3)c2cc1OC (centres undefined) | -32.2% (active)
8 | CS(=O)(=O)c1ccc(-c2nc3ccccn3c2C=Nc2ccc(Cl)cc2)cc1 | -59.2% (active)
9 | COc1cc(-c2nc3ccc(-c4nnc(SCC(=O)Nc5ccc(C(C)=O)cc5)o4)cc3[nH]2)cc(OC)c1OC | 108%
10 | N#Cc1nc(-c2ccccc2)oc1S(N)(=O)=O | 10.5%
11 | O=C(CN1C(=O)/C(=C/c2ccccc2)SC1=S)N1CCOCC1 | -34.9% (active)
12 | Nc1ncc(-c2ccc3ncnc(N4CCc5cc(F)c(Cl)cc54)c3c2)cc1CO | 7.2% (active)
13 | Clc1ccc2c(NCCCn3ccnc3)c3oc4ccc(Cl)cc4c3nc2c1 | 22.4%
14 | CN(C)CCCNc1c2ccc(Cl)cc2nc2c1oc1ccc(Cl)cc12 | -93.7% (active)
15 | Cc1cc(=O)oc2cc(OCCCOc3ccc(/C=C/C(=O)Nc4ccc(Cl)cc4)cc3)ccc12 | 40.8%
16 | O=C(c1ccc(Cl)cc1)C1[C@H](c2ccc(Cl)cc2)[C@@H](c2ccccc2)NC12C(=O)Nc1ccc(Br)cc12 (some centres undefined) | 15.3%
17 | C[C@@H](Nc1c(C#N)cnc2ccc(-c3cnc(N)nc3)cc12)c1ccccc1 | 11.7%
18 | CCN1C(=S)N(CC)C2C1NN=C1SC(c3ccccc3)=CC(=O)N12 (centres undefined) | 100%
19 | CC(C)(O)c1cncc(-c2ccc3ncnc(N4CCc5cc(F)c(Cl)cc54)c3c2)c1 | 12.2%
20 | CC(C)(C)Nc1nc2c(OCCc3ccccc3)cccn2c1-c1ccccc1Cl | -96% (active)

Tested on: SK-MEL-28 melanoma
Assay: as above
Conditions: 10 µM unless noted

Row | SMILES | growth
21 | CCOC(=O)c1c(Nc2ccccc2)nn2c(N)c(C#N)c(-c3ccccc3)nc12 | 99.4%
22 | COC(=O)c1ccc(NC(=S)N2CCc3ccc([N+](=O)[O-])cc3C2)cc1O | 106%
23 | CCCC(=O)NC(c1cccc(N(C)C)c1)c1cc(C)c2cccnc2c1O (centres undefined) | 77.1%
24 | COc1cc(/C=C/C(=O)c2cc(OC)c(OC)c(OC)c2)ccc1Oc1nc(NCCO)nc(N2CCOCC2)n1 | 31.5%
25 | CS(=O)(=O)c1ccc(-n2cc(/C=C/C(=O)c3ccc(NC(=O)CO[N+](=O)[O-])cc3)c(-c3ccc(Cl)cc3)n2)cc1 | 66.1%
26 | Cc1cc2nc3c4cc(Cl)ccc4n(CC(=O)NCCN(C)C)c3nc2cc1C | -88.6% (active)
27 | Cc1cc2nc3c4cc(Cl)ccc4n(CC(=S)NCCN(C)C)c3nc2cc1C | -91.3% (active)
28 | NS(=O)(=O)c1ccc(Nc2nc(SCC(=O)c3ccc(Cl)cc3)nc3ccccc23)cc1 | 100%
29 | Clc1ccc2oc3c(NCCCN4CCOCC4)c4ccccc4nc3c2c1 | 36.9%
30 | Cc1ccc(/C=C/c2nn3c(-c4ccco4)nnc3s2)cc1C | 104%
31 | N=C1CC(=O)NN1C(=O)CSc1nc2sc3c(c2c(=O)n1-c1ccc(Cl)cc1)CCCC3 | 108%
32 | O=C(NNc1nc2cc(F)ccc2n2c(CN3CC4(COC4)C3)ccc12)c1cnccn1 | 20.6%
33 | COc1cc2nc(-c3ccc(C)cc3)cc(OCCCNCC3CCCO3)c2cc1OC (centres undefined) | 68.1%
34 | CS(=O)(=O)c1ccc(-c2nc3ccccn3c2C=Nc2ccc(Cl)cc2)cc1 | 74.3%
35 | C#Cc1nc(C2=C(C)C(=O)/C(=N/OC(C)=O)C2)cs1 | 107%
36 | CSCCC(C(=O)O)N1C(=O)/C(=C/c2ccc(O)c(O)c2)SC1=S (centres undefined) | 99.5%
37 | CC(=NNc1ncnc2ccccc12)c1ccc(S(C)(=O)=O)cc1 | 113%
38 | Nc1c(C(=O)c2ccc(Br)cc2)oc2nc(-c3cnccn3)cc(-c3cccs3)c12 | 107%
39 | COc1cc(-c2nc3ccc(-c4nnc(SCC(=O)Nc5ccc(C(C)=O)cc5)o4)cc3[nH]2)cc(OC)c1OC | 103%
40 | N#Cc1nc(-c2ccccc2)oc1S(N)(=O)=O | 69.5%

Row | SMILES | growth
41 | O=C(CN1C(=O)/C(=C/c2ccccc2)SC1=S)N1CCOCC1 | 96.5%
42 | Nc1ncc(-c2ccc3ncnc(N4CCc5cc(F)c(Cl)cc54)c3c2)cc1CO | -4.29% (active)
43 | Cc1ccc(C(=O)Nc2cccc(C(F)(F)F)c2)cc1Nc1nc(-c2cnccn2)nc2c1cnn2C | 15.6%
44 | Clc1ccc2c(NCCCn3ccnc3)c3oc4ccc(Cl)cc4c3nc2c1 | 94%
45 | CN(C)CCCNc1c2ccc(Cl)cc2nc2c1oc1ccc(Cl)cc12 | 72.5%
46 | O=C(N/N=C/c1ccc[nH]1)c1[nH]c2ccc(Br)cc2c1-c1ccccc1 | 61.2%
47 | C#Cc1nc(C2=C(C)/C(=N/OCc3ccccc3)CC2)cs1 | 94.6%
48 | N#Cc1ccc(C(=O)CSc2nc(Nc3ccc(S(N)(=O)=O)cc3)c3ccccc3n2)cc1 | 109%
49 | C=CCn1c(SCC(=O)c2ccccc2)nnc1-c1c[nH]c2ccccc12 | 105%
50 | Cc1cc(=O)oc2cc(OCCCOc3ccc(/C=C/C(=O)Nc4ccc(Cl)cc4)cc3)ccc12 | 75.8%
51 | O=C(c1ccc(Cl)cc1)C1[C@H](c2ccc(Cl)cc2)[C@@H](c2ccccc2)NC12C(=O)Nc1ccc(Br)cc12 (some centres undefined) | 67.3%
52 | C[C@@H](Nc1c(C#N)cnc2ccc(-c3cnc(N)nc3)cc12)c1ccccc1 | 20%
53 | CCN1C(=S)N(CC)C2C1NN=C1SC(c3ccccc3)=CC(=O)N12 (centres undefined) | 99.5%
54 | CC(C)(O)c1cncc(-c2ccc3ncnc(N4CCc5cc(F)c(Cl)cc54)c3c2)c1 | 24.8%
55 | CC(C)(C)Nc1nc2c(OCCc3ccccc3)cccn2c1-c1ccccc1Cl | 0.829% (active)
56 | COc1ccc(/C=N/NC(=O)c2[nH]c3ccc(Br)cc3c2-c2ccccc2)s1 | 63.6%
57 | OC1CCN(CCCOc2c3ccccc3nc3c2oc2ccc(Cl)cc23)CC1 | 24.9%
58 | Cc1sc2c(c1C)c(=O)nc1c(-c3nc(-c4ccc(F)cc4)no3)n[nH]n12 | 115%
59 | CC(C)(C)Nc1nc2c(OCCc3ccccc3)cccn2c1-c1cccc(F)c1 | 15%
